Source: PubChem BioAssay
BoNT-F LC inh – inhibitors of Botulinum neurotoxin F light chain protease; Multiplex microsphere protease cleavage assay, flow cytometry; inhibition, % at 10 µM; 360,000 tested, 0.22% active; AID 588497; in the data active = inhibition above about 35%, passing the limit was not always enough; inconclusive = no clear call, values can overlap the other calls; also: plate controls were buffer without enzyme for full effect and enzyme alone for no effect
Bead autofluor – counter-screen for toxin protease inhibitors: compound fluorescence; compound autofluorescence counterscreen, microsphere flow cytometry; hits give high values; fluorescence intensity (no concentration beside the values); 360,000 tested, 3.1% active; AID 624483; in the data active = fluorescence intensity above about 16000; inconclusive = no clear call, values can overlap the other calls
BoNT A protease – inhibitors of Botulinum neurotoxin A light chain protease | multiplex microsphere protease substrate cleavage, flow cytometry | inhibition, % at 10 µM | 360,000 tested, 0.17% active; also: plate controls were buffer without enzyme for full effect and enzyme alone for no effect
Anthrax LF inh2 – inhibitors of Bacillus anthracis lethal factor protease; P15917; multiplex microsphere protease cleavage assay, LF; inhibition, % at 10 µM; 360,000 tested, 0.12% active; AID 588501; also: plate controls were buffer without enzyme for full effect and enzyme alone for no effect
TcdB GH inh – TcdB glycohydrolase inhibition; TcdB glycohydrolase enzymatic assay, plate reader; inhibition, % at 9.99 µM; 350,000 tested, 0.24% active; P18177; in the data active = inhibition above about 10%
Starred values were filed as active, the others as inactive; ? = inconclusive; . = no result shown; ! = not active in a repeat. Only a selection was taken, and hits are over-represented in it overall. Rule as the data show it, unless noted: active = inhibition above about 30%; inconclusive = no clear call, values can overlap the other calls; inactive = below that.

SMILES | BoNT-F LC inh | Bead autofluor | BoNT A protease | Anthrax LF inh2 | TcdB GH inh
COc1ccc(CNC(=O)C[C@H]2CC[C@@H](NS(=O)(=O)c3cccc(OC)c3)[C@@H](CO)O2)cc1 | . | . | . | . | 1
CCCOc1ccccc1Nc1nnc(C)c(=O)[nH]1 | -7 | 21083* | -5 | -4 | .
COc1ccc(-c2cnc3c(c2)C(=O)N([C@@H](C)CO)C[C@@H](C)[C@@H](CN(C)Cc2ccc(C(=O)O)cc2)O3)cc1 | . | . | . | . | 1
COC(=O)[C@H](CCSC)NC(=O)Nc1ccc(C)c(C)c1 | 5 | 21760* | 4 | 2 | .
S=C(Nc1ccc2c(c1)OCO2)NC1CCN(Cc2ccccc2)CC1 | -3 | 20636* | 0 | 0 | .
CCc1c(C)nc(N)n2c(SCC(=O)Nc3ccccc3OC)nnc12 | -1 | 23325* | -1 | 0 | -1
Cc1ccc(N2CCN(CCc3nc4cc(NC(=O)c5ccco5)ccc4n3C)CC2)cc1 | -4 | 24375* | -2 | -6 | .
CC(C)OCCCn1c(=NC(=O)c2ccncc2)c(C#N)cc2c(=O)n3ccccc3nc21 | -3 | 10844 | 1 | -4 | .
Cc1noc(C)c1NC(=O)N[C@H]1CC[C@@H](CC(=O)Nc2ccc(-c3ccccc3)cc2)O[C@H]1CO | . | . | . | . | -6
Cc1noc(C)c1CSc1nnc2ccccn12 | 1 | 19015* | 3 | -8 | .
CCNC(=O)CN(CCc1ccccc1)S(=O)(=O)c1ccc(OC)cc1 | 3 | 16480* | 0 | -3 | .
Cn1nnc(NC(=O)C(c2ccccc2)c2ccccc2)n1 | 6 | 14865 | 3 | -4 | .
Cc1ccsc1/C=c1\sc2ncnn2c1=O | -2 | 20527* | -2 | -1 | .
O=C(NCC1CCCO1)c1cnc(Cl)c(Cl)c1 (stereo unspecified) | 14 | 3554 | 2 | 32* | 0
CC(C)CC(=O)N1CCN(Cc2ccccc2Cl)CC1 | 5 | 3660 | -2 | 2 | 0
CNC[C@@H]1Oc2c(NS(=O)(=O)c3ccc(C)cc3)cccc2C(=O)N([C@H](C)CO)C[C@@H]1C | . | . | . | . | -1
COc1ccc(-n2c(C)nc3cc(C(=O)NCCN4CCOCC4)ccc32)cc1 | 1 | 23270* | ? | 1 | 0
CCN(c1ccccc1)S(=O)(=O)c1ccc2[nH]cc(C(=O)NCCOC)c(=O)c2c1 | -6 | 3238 | -1 | 0 | .
N=C(N)c1ccc(N=Nc2c(O)ccc3c2[nH]c2ccccc23)cc1 | 4 | 4106 | 0 | -7 | 14*
Cc1noc(C)c1NC(=O)Nc1ccc2c(c1)C(=O)N([C@@H](C)CO)C[C@H](C)[C@@H](CN(C)C)OCCCC[C@H](C)O2 | . | . | . | . | 0
O=c1ccnc(SCn2nnc3ccccc3c2=O)[nH]1 | 3 | 21117* | 3 | -1 | .
CC[n+]1ccccc1/C=C/c1ccc(N(C)C)cc1 | -1 | 3157 | -1 | 0 | 0
O=C(O)C[C@H]1C[C@@H]2c3cc(NC(=O)Nc4ccccc4)ccc3O[C@@H]2[C@H](CO)O1 | . | . | . | . | -1
C[C@@H]1CN([C@H](C)CO)C(=O)c2cc(-c3cccc(C#N)c3)cnc2O[C@@H]1CN(C)C(=O)c1ccccn1 | . | . | . | . | 1
CCn1c(CC(=O)Nc2ccccc2)nnc1SCC(=O)Nc1ccccc1C(=O)OC | -6 | 8539 | 0 | -10 | .
SMILES | BoNT-F LC inh | Bead autofluor | BoNT A protease | Anthrax LF inh2 | TcdB GH inh
C[C@H]1CN([C@@H](C)CO)S(=O)(=O)c2ccc(-c3ccc(C(=O)N(C)C)cc3)cc2O[C@H]1CN(C)C(=O)C1CCCCC1 | . | . | . | . | 1
O=C(Nc1ccccc1C(=O)O)c1ccc(NC(=O)c2ccc(Br)o2)cc1 | -1 | 23730* | -2 | -4 | 0
CN1CCC(OC(=O)c2ccc(Br)cc2)CC1 | 5 | 21548* | 3 | -1 | .
O=C(NCc1ccco1)C1Cc2ccccc2CN1S(=O)(=O)c1ccccc1F (stereo unspecified) | -3 | 23284* | -2 | 2 | .
O=c1n(-c2ccccc2)c(=O)n2n1CC(COc1ccccc1)=C1[C@@H](c3ccccc3)OB(O)C[C@@H]12 | . | . | . | . | -1
O=C(c1ccccc1)N1CCN(CCc2ccccc2)CC1 | -11 | 3007 | 0 | -4 | 1
COc1cccc(C2NC(=O)NC(C)=C2C(=O)Nc2ccc(C)cc2)c1OC (stereo unspecified) | -21 | 9014 | -2 | -14 | 1
COCCn1c(=O)[nH]c2cc(C(=O)N3CCN(c4ccccc4OC)CC3)ccc2c1=O | -12 | 3042 | -1 | -5 | .
CCOC(=O)C1CCN(Cc2ccccc2C(F)(F)F)CC1 | -8 | 11972 | 0 | 0 | .
Cc1cc(NC(=O)CSc2nc3ccsc3c(=O)n2Cc2ccccn2)n[nH]1 | 1 | 16535* | 0 | -4 | 2
CCOC(=O)C1=C(C)C(c2ccccc2)NC(=S)N1 (stereo unspecified) | 1 | 18384* | 3 | -1 | .
Cc1cc(C)c(C)c(OCCCCn2cnc3ccccc3c2=O)c1 | -1 | 23324* | 0 | -3 | .
Cc1ccnc(-n2c(-c3ccccc3)nc3ccccc3c2=O)c1 | 1 | 19731* | 4 | 0 | 1
C[C@@H]1CN([C@@H](C)CO)C(=O)c2cccc(NC(=O)Nc3ccccc3)c2O[C@H]1CN(C)Cc1ccc2c(c1)OCO2 | . | . | . | . | 0
CN(C)C(=O)C[C@H]1CC[C@H]2[C@@H](COC[C@H](O)CN2Cc2ccc(C(F)(F)F)cc2)O1 | . | . | . | . | 0
Cc1csc(NC(=O)C2CCN(C(=O)c3ccccc3C)CC2)n1 | 2 | 4158 | 0 | -1 | 2
CO[C@H]1CN(C)C(=O)c2ccc(NC(=O)NC(C)C)cc2OC[C@@H](C)N(C(=O)NC(C)C)C[C@H]1C | . | . | . | . | -1
CCOC(=O)N1CCN(Cc2ccccc2Cl)CC1 | 0 | 22232* | 0 | -1 | .
Cc1ccc(-c2nc(C#N)c(NCCN3CCCCC3)o2)cc1 | -11 | 22423* | ? | -3 | .
O=C(Nc1ccc(-c2nc3ccccc3o2)cc1)c1ccc2c(c1)OCO2 | 0 | 16511* | 0 | -2 | 4
CN1CCN(S(=O)(=O)c2ccc(NC(=O)c3csc4ccccc34)cc2)CC1 | -1 | 16528* | ? | -4 | 2
O=c1[nH]c(/C=C\c2ccc(O)c(Cl)c2)nc(O)c1[N+](=O)[O-] | 10 | 3600 | 2 | -6 | 12*
C[C@@H]1CN([C@@H](C)CO)C(=O)Cc2cc(NC(=O)Cn3cnnn3)ccc2O[C@H]1CN(C)Cc1ccc(C(=O)O)cc1 | . | . | . | . | -2
CC(Nc1nc(N2CCCCC2)nc2ccccc12)c1ccccc1 (stereo unspecified) | -5 | 21408* | ? | -5 | .
CSCCC(NC(=O)c1cncc(Br)c1)C(=O)O (stereo unspecified) | 7 | 20225* | 8 | -6 | 1
CCC1(C)COC2(OC1)C(=O)Nc1ccccc12 (stereo unspecified) | 0 | 20257* | 0 | 1 | .
O=c1[nH]nc(-c2cc(-c3ccccc3)nc3ccccc23)o1 | -8 | 4167 | 0 | -4 | 16*
Cc1ccc(S(=O)(=O)ON2C(=O)c3ccccc3C2=O)c(C)c1 | 12 | 9145 | 0 | -3 | 1
Cc1[nH]c2ccccc2c1/C=C(\C#N)S(=O)(=O)c1ccccc1 | -2 | 20697* | 0 | -2 | .
C[C@@H]1CN([C@@H](C)CO)C(=O)Cc2cc(NS(=O)(=O)c3cccs3)ccc2O[C@H]1CN(C)Cc1ccccc1 | . | . | . | . | 1
